# The list is not random: actives were taken first. Their share in the collection is about 2.9%.
# ADAM10 inh = ADAM10 inhibition, QFRET primary screen; O14672; 370,000 compounds, 0.62% hits; inhibition, % at 7 µM; recombinant ADAM10, EDANS/DABCYL FRET peptide cleavage, 3 h;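 active = inhibition above a per-campaign cutoff equal to the mean of compounds falling between control-based bounds plus 3 SD, cut at about 20% in these data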;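 note: 0% = DMSO wells while the 100% control is not disclosed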
# PLCg1 inh = PLC-gamma1 (human) inhibition, primary screen | P19174 | purified PLC-gamma1, fluorogenic substrate, fluorescence | inhibition, % at 12.2 µM | 370,000 compounds, 0.84% hits; in the data active = inhibition above about 9.5%
# PLC-beta3 inh = inhibitors of human phospholipase C beta3; Purified PLC-beta3, fluorogenic substrate, fluorescence; AID 720704; 370,000 compounds, 0.18% hits; inhibition, % at 12.2 µM; in the data active = inhibition above about 11%;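 note: 0% = median of compound wells on plate and 100% = full blocker control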
# Target sequence (Q01970 whole entry, looked up): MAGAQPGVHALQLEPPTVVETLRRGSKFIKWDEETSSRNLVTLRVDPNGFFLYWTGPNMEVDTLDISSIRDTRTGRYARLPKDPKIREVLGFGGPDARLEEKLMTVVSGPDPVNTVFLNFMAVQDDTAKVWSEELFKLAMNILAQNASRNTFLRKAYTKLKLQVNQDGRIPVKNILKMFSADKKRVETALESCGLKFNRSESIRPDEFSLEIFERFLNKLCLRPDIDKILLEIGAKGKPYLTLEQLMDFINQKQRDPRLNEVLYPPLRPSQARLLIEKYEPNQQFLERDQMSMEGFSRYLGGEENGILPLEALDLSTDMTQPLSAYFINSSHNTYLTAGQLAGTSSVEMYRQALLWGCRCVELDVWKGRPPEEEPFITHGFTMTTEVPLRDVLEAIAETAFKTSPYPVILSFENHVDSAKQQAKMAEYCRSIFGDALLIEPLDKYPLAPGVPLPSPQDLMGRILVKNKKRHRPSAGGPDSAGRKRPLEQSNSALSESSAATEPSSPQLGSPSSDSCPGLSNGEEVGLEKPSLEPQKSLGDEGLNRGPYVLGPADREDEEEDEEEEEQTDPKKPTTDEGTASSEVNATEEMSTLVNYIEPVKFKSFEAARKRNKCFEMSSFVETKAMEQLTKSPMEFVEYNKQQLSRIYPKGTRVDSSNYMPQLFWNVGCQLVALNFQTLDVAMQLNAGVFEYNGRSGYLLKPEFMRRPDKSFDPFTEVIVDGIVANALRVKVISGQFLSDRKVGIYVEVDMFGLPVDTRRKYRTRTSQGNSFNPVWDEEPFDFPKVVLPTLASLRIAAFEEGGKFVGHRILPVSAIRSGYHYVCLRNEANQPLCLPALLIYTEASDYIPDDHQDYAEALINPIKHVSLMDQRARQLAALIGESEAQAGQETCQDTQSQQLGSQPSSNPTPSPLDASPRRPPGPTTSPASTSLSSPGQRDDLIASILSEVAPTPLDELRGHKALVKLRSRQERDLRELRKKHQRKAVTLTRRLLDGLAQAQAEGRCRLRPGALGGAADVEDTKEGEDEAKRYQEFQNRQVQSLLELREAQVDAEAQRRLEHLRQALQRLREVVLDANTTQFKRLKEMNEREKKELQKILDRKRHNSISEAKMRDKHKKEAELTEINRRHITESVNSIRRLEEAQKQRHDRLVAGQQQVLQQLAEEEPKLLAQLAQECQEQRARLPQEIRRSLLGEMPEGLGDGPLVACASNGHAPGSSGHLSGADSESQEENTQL
# ADAM17 inh = inhibits human ADAM17; inhibition, % at 6.95 µM; 370,000 compounds, 0.83% hits; recombinant ADAM17, EDANS/DABCYL FRET peptide cleavage;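 active = inhibition above the mean of compounds lying between control limits plus 3 SD, set per campaign, cut at about 8.5% in these data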;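 note: 0% = DMSO-only wells as the low control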
# proKLK7 act = proKLK7 (human) activation, primary screen. 370,000 compounds, 0.9% hits. purified proKLK7, EDANS-DABCYL substrate fluorescence; 100% is mature enzyme control, 0% vehicle. activation, % at 7 µM;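 active = activation above the mean of all tested compounds plus 3 SD, computed per campaign excluding outliers beyond control limits, cut at about 13% in these data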
# proKLK7 act conf = confirmation of human kallikrein-7 zymogen activators; activation, % at 7 µM; purified proKLK7, EDANS-DABCYL substrate fluorescence; scaled: vehicle 0, mature enzyme 100; 3,200 compounds, 68% hits; AID 686949; shares compounds with proKLK7 act;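 active = activation, as change over the incubation, above the mean of all tested compounds plus 3 SD, cut at about 13% in these data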
# EDANS interfere = optically interferes with EDANS-DABCYL signal, flagging KLK7 hits | shares compounds with proKLK7 act | EDANS-DABCYL substrate fluorescence interference, no enzyme, 4 h; solvent 0%, active enzyme control 100% | activation, % at 7 µM | 3,200 compounds, 80% hits | AID 686952;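 active = activation above the all-compound mean plus 3 SD, ignoring values outside control-based bounds, cut at about 4.8% in these data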;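 note: value is the 4 h activation minus the activation read at time zero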
# K7 EDANS ctr = optically interferes with EDANS-DABCYL fluorescence, kallikrein-7 activator counter-screen; shares compounds with proKLK7 act; EDANS-DABCYL peptide fluorescence interference, no enzyme; EC50, µM; 250 compounds, 20% hits;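 active = compounds that raise the fluorescence signal in this interference counterscreen, with EC50 at or below 10 µM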;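 note: intact quenched peptide substrate alone read at 355 nm excitation and 520 nm emission; signal is fluorescence gain from T0 to T4 after four hours at room temperature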
# * = called active by the depositor; i = inactive; · = not tested or not shown.
SMILES,ADAM10 inh,PLCg1 inh,PLC-beta3 inh,ADAM17 inh,proKLK7 act,proKLK7 act conf,EDANS interfere,others
CC(C)N(CCC(=O)c1ccc2ccccc2c1)Cc1ccccc1,-34,-8,-10,-13,14*,15*,18*,
CCCC[C@H](CCCc1ccc(F)cc1)CCC(=O)N(c1ccccc1)c1ccccc1,9,3,3,-1,0,·,·,
CC1=C(C(=O)N(C(C)C)C(C)C)CC(CC(=O)NCc2cccc3ccccc23)C(=O)N1Cc1ccc(F)cc1 (stereo not given),3,3,3,1,0,·,·,
Cc1c(-c2ccccc2)c(=O)oc2cc(O)ccc12,i,i,i,i,25*,65*,69*,
Cc1nc2sc(C(=O)NCc3ccncc3)c(N)c2c(C)c1Cl,-16,-219,-313,-6,1,·,·,
CCCc1cc(=O)oc2c(CN3CCN(C)CC3)c(O)ccc12,i,i,i,i,46*,66*,75*,
CCc1ccc(/C=C2\Oc3c(ccc(O)c3CN3CCN(CCO)CC3)C2=O)cc1,-87,i,i,-39,28*,1,6.5*,
Cc1ccc2nc(NCCO)nc(-c3ccccc3)c2c1,i,i,i,-196,19*,0,-4,
C[N+]1=C(/C=C/Nc2ccccc2Cl)C(C)(C)c2ccccc21,-5,-7,-6,-5,0,·,·,
Cc1ccc2nc3c(cc(C(=O)NCCCn4ccnc4)n3C)c(=O)n2c1,i,i,i,i,67*,62*,79*,
COc1ccc(C2=Nn3c(nnc3-c3ccccc3F)SC2)cc1OC1CCOC1 (stereo not given),0,-1,3,0,1,·,·,
O=C(COC(=O)c1ccccc1NCCO)Nc1cccc(S(=O)(=O)NC2=NCCCCC2)c1,i,i,i,-470,17*,0,-4,
CC(=O)Nc1ccc(NC(=O)C2CC(=O)N(C(C)C)C2)cc1 (stereo not given),4,-2,-5,2,0,·,·,
Cc1nnsc1-c1nc2ccccc2[nH]1,i,i,i,-247,32*,31*,45*,
CCN(CC)c1nc(N2CCN(CCO)CC2)nc2ccccc12,-2,-4,-9,-2,0,·,·,
Nc1ccc2nc(-c3cc(Cl)c(N)c(Cl)c3)[nH]c2c1,i,i,i,-154,24*,21*,13*,K7 EDANS ctr=>70
C[C@H](O)[C@@H]1C(=O)N2CCc3c([nH]c4c(-c5ccccc5)cccc34)[C@@H]2C[C@@H]1N(C)C(=O)c1ccco1,-121,-41,-49,-32,0,·,·,
Cn1c2ccccc2c(=O)c2cc(NCCCN3CCOCC3)ccc21,i,i,i,i,75*,70*,76*,
CCNc1nc(C)c(CN(C(C)=O)c2ccccc2)nc1C#N,i,i,i,i,33*,28*,24*,K7 EDANS ctr=>69
O=C(Nc1ccccc1Cl)c1cc(C2CCCN(C(=O)c3cccc(O)c3)C2)on1 (stereo not given),-4,6,6,0,0,·,·,
CCN(CC)CCCNC(=O)c1cc2cc(Cl)ccc2nc1N,i,-246,-302,-168,17*,26*,25*,
CCCNC(=O)C1(C)CCN(C(=O)Cc2ccc(OC)c(OC)c2)C1 (stereo not given),-3,4,3,-1,0,·,·,
NC(=O)[C@@H]1CC2(CC(c3cccc(NC(=O)COc4ccc(Cl)cc4)c3)=NO2)CN1C(=O)COc1ccc(Cl)cc1 (stereo not given in full),8,1,2,3,-1,·,·,
O=[N+]([O-])c1nccn1CC(O)CCN1CCOCC1 (stereo not given),-2,2,1,-4,0,·,·,
O=C(CSc1nc2nc(-c3cccs3)cc(C(F)(F)F)c2c(=O)[nH]1)C(F)(F)F,i,i,i,i,67*,278*,260*,
SMILES,ADAM10 inh,PLCg1 inh,PLC-beta3 inh,ADAM17 inh,proKLK7 act,proKLK7 act conf,EDANS interfere,others
CCN(CC)Cc1c(O)ccc2c(=O)c(-c3ccccc3Cl)coc12,i,i,i,-489,40*,67*,62*,
O=C(c1ccccc1)N1CCOC12CCN(c1ncc(C(F)(F)F)cc1Cl)CC2,-8,1,-3,-1,0,·,·,
COC(=O)CC1=C(C(=O)OC)[C@@H](c2ccccc2[N+](=O)[O-])C(C#N)=C(N)O1,-40,-34,-48,-13,38*,90*,71*,K7 EDANS ctr=8.7*
Nn1cnc2c(ncn2C2OC(CO)C(O)C2O)c1=O (stereo not given),-10,4,1,-4,0,·,·,
COc1cc(/C=C/c2nc3ccccc3c(=O)[nH]2)ccc1O,-128,-330,-441,-43,17*,-1,3,
CCN(CC)c1ccc2c(C)cc(=O)oc2c1,i,i,i,i,27*,17*,26*,
COc1ccc2oc(-c3ccccc3)cc(=O)c2c1,i,i,i,-324,14*,-34,-29,
O=C1CCC[C@H]2C[C@H](NCc3ccc(Cl)c(Cl)c3)CC[C@]23CCCN13,-1,0,0,-3,·,·,·,
COC(=O)C(C)Oc1cc(OC(C)C(=O)OC)c2c(C)c(Cl)c(=O)oc2c1 (stereo not given),i,i,i,i,65*,-40,29*,
O=C(OCCN1CCN(C2CN(Cc3cn(Cc4ccccc4F)nn3)S(=O)(=O)C2)CC1)c1cc2ccccc2o1 (stereo not given),5,1,1,-2,0,·,·,
Cc1cc2nc(-c3ccc(SCc4ccccn4)nc3)[nH]c2cc1C,i,-154,-249,-192,127*,25*,16*,K7 EDANS ctr=i
Nc1[nH]c(C(=O)c2ccccc2)c(-c2ccc(Cl)cc2Cl)c1C(=O)NCCC1=CCCCC1,-15,8,-2,-7,·,·,·,
Cc1ccc(-n2c(SCc3cccc4ccccc34)nnc2-c2ccccn2)cc1,19,4,3,6,1,·,·,
Cc1cccc(C2=NN(c3ccccc3)[C@@H](C(=O)N3CCOC3=O)[C@@H]2c2ccc([N+](=O)[O-])cc2)c1,13,-6,-10,7,0,·,·,
CCOc1ccc(-c2cc(C(=O)N3CCC(C)CC3)c3ccccc3n2)cc1,-98,-52,-99,-27,-20,·,·,
Cc1ccc(C)c(NC(=O)CSc2nc3c(c(=O)n2C)SC(C)C3)c1 (stereo not given),-3,0,0,0,0,·,·,
Cn1c(=O)c2cc(NC(=O)NCc3ccc(F)cc3)ccc2n1C,i,i,i,i,39*,31*,36*,
C[C@@H]1CN([C@H](C)CO)C(=O)CCCn2cc(nn2)CO[C@H]1CN(C)S(=O)(=O)c1ccc(C#N)cc1,-1,3,-2,1,0,·,·,

# Screening data deposited in PubChem BioAssay by The Scripps Research Institute Molecular Screening Center.
